This note sets out measurements from PubChem BioAssay (Tox21).

Test [1] can be described thus: qHTS assay for small molecule agonists of the p53 signaling pathway - cell viability (AID 651633; calls by dose curve;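 further: p53RE-bla HCT reporter cells with a stable beta-lactamase p53 reporter; series mostly up to about 83 µM; nearly all actives have a fitted effect of over 30% in size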). The gist of the method: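 Viability counter-read: CellTiter-Glo luminescence (30 min, room temperature) in the same p53RE-bla plates. These plates had been exposed to compounds for 16 h at 37 C.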
Background: qHTS replaces the single test concentration by a dilution series.

The nature of test [2]: qHTS assay for small molecules that induce genotoxicity in human embryonic kidney cells expressing luciferase-tagged ATAD5 - cell viability (AID 651634; calls by dose curve; further: nearly all actives have a fitted effect of over 25% in size). The gist of the method:
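Here HEK293T cells with the ATAD5 luciferase reporter are incubated with test compounds for 15.5 hr, and cytotoxicity is then gauged by measuring protease activity in live cells using fluorescence.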

Test [3] can be described thus: qHTS assay for small molecule disruptors of the mitochondrial membrane potential - cell viability (AID 720634; calls by dose curve; further: nearly all actives have a fitted effect of over 20% in size; further: potency means the concentration at half of the fitted maximal effect). The gist of the method:
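Viability of HepG2 cells is scored from ATP content by luminescence; cells are exposed to compound for 1 hr at 37 C and 5% CO2, then dosed with m-MPI dye before the CellTiter-Glo reagent.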

A short description of test [4]: qHTS assay for small molecule disruptors of the mitochondrial membrane potential (AID 720635). Further: potency means the concentration at half of the fitted maximal effect. Summed up: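 Mitochondrial membrane potential tracked with Mito-MPS dye, red aggregates (ex 540/em 590 nm) against green monomers (ex 490/em 535 nm). Compound treatment 1 hr at 37C, dye 30 min in HepG2.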
Test [5] is described as follows: qHTS assay to test for compound auto fluorescence at 590 nm (red) in HepG2 cells (AID 720674). The gist of the method:
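Red autofluorescence (Ex/Em 540/590 nm, Rose Bengal sodium equivalents) was measured in HepG2 cells, 2,000 per well in MEM plus 10% FBS, plated overnight at 37 C. Readings were taken 1 hr after adding 23 nL compound or DMSO, at 37 C and 5% CO2.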

A short description of test [6]: qHTS assay to test for compound auto fluorescence at 535 nm (green) in HepG2 cells (AID 720675).
Test [7] is described as follows: qHTS assay to test for compound auto fluorescence at 460 nm (blue) in HEK293 cells (AID 720678). The gist of the method:
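Auto fluorescence in the blue band was quantified as triamterene equivalency. HEK293 cells were seeded at 2,000/well, dosed after a 4-5 hr attachment, and kept overnight at 37C before the 405/460 nm reading.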

Test [8] can be described thus: qHTS assay to test for compound auto fluorescence at 590 nm (red) in HEK293 cells (AID 720679). The gist of the method:
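Autofluorescence equivalency to Rose Bengal sodium, 540/590nm, in HEK293 cells exposed overnight to 23 nL compound per well.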

Test [9] is described as follows: qHTS assay to test for compound auto fluorescence at 535 nm (green) in HEK293 cells (AID 720680).
The nature of test [10]: qHTS assay to test for compound auto fluorescence at 535 nm (green) in HEK293 cell free culture (AID 720682). The gist of the method:
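DMEM + 10% FBS, cell-free; cpd or DMSO pinned in; Ex485/Em535 read; output as fluorescein-equivalent signal.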

The nature of test [11]: qHTS assay to test for compound auto fluorescence at 590 nm (red) in HEK293 cell free culture (AID 720683). The gist of the method:
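Red-channel autofluorescence of compounds in culture medium (DMEM, 10% FBS), no cells, measured at 540/590 nm. Rose Bengal sodium is the reference fluorophore for equivalence.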

A short description of test [12]: qHTS assay to test for compound auto fluorescence at 590 nm (red) in HepG2 cell free culture (AID 720684). Summed up:
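Cell-free; medium MEM + 10% FBS; compound or DMSO added by pintool; read Ex 540/Em 590 nm; Rose Bengal sodium as red reference fluorophore.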

A short description of test [13]: qHTS assay to test for compound auto fluorescence at 460 nm (blue) in HepG2 cell free culture (AID 720685). The gist of the method: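 Cell-free plates of MEM plus 10% FBS received 23 nL compound or DMSO vehicle; blue-channel (405/460 nm) intensity scored against triamterene as reference fluorophore.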
A short description of test [14]: qHTS assay to test for compound auto fluorescence at 535 nm (green) in HepG2 cell free culture (AID 720686).
The nature of test [15]: qHTS assay to test for compound auto fluorescence at 460 nm (blue) in HepG2 cells (AID 720687). Summed up:
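Blue-channel autofluorescence (Ex/Em 405/460 nm, triamterene-equivalent) was measured after 1 hr compound exposure at 37 C, 5% CO2. Cells were HepG2, plated overnight at 37 C in MEM plus 10% FBS.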

Test [16] has as its target Glucocorticoid receptor (Homo sapiens) (UniProt P04150). In words: qHTS assay to identify small molecule agonists of the glucocorticoid receptor (GR) signaling pathway (AID 720691; active means well fitted activation curve with a large enough effect in the signal ratio in the repeat runs, not every such curve was filed as active; the % refers to the signal ratio). The gist of the method: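 Compounds in DMSO, alongside positive controls, were added to GR-bla HeLa reporter cells and incubated 18 h at 37 C; GRE-driven beta-lactamase was detected by fluorescence after 2 h with FRET substrate at room temperature.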

For test [17] the target is unchanged. In words: qHTS assay to identify small molecule antagonists of the glucocorticoid receptor (GR) signaling pathway (AID 720692; active means well fitted inhibition curve with a large enough effect in the signal ratio in the repeat runs, not every such curve was filed as active; the % refers to the signal ratio; further: potency means the concentration at half of the fitted maximal effect). Summed up:
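In a 1536-well cell format, compounds were added 4 h after seeding GR-bla HeLa cells, together with dexamethasone at 5 nM final; reporter activity was measured by FRET-substrate fluorescence following 18 h at 37 C.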

Test [18] in a line: qHTS assay to test for compound auto fluorescence at 460 nm (blue) in HEK293 cell free culture (AID 720681). The gist of the method: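 Blue fluorescence (Ex 405/Em 460 nm, triamterene-equivalent) was read immediately after pin transfer of compound or DMSO into medium (DMEM, 10% FBS) without cells.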
Test [19] can be described thus: qHTS assay for small molecules that induce genotoxicity in human embryonic kidney cells expressing luciferase-tagged ATAD5 (AID 651632). Further: nearly all actives have a fitted effect of over 15% in size. Summed up:
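DMSO vehicle served as the control. HEK293T reporter cells, 16 hr at 37C, then 30 min Amplite at room temperature; ATAD5 induction is measured as luciferase activity.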

“And” between values parts separate entries of the source, which are not always exact repeats. Equal values may be shown once. Results filed as inconclusive are left out. The source made the active and inactive calls. Unless noted, the call rests on the fitted dose curve; in most records, active means well fitted curve in the direction sought with a large enough effect in the repeat runs; inconclusive means weak or mixed curves; inactive means no such curve, though single readings can be large; an effect the other way counts as inactive or inconclusive.

Chain of Glucocorticoid receptor (Homo sapiens) (P04150 whole entry, looked up): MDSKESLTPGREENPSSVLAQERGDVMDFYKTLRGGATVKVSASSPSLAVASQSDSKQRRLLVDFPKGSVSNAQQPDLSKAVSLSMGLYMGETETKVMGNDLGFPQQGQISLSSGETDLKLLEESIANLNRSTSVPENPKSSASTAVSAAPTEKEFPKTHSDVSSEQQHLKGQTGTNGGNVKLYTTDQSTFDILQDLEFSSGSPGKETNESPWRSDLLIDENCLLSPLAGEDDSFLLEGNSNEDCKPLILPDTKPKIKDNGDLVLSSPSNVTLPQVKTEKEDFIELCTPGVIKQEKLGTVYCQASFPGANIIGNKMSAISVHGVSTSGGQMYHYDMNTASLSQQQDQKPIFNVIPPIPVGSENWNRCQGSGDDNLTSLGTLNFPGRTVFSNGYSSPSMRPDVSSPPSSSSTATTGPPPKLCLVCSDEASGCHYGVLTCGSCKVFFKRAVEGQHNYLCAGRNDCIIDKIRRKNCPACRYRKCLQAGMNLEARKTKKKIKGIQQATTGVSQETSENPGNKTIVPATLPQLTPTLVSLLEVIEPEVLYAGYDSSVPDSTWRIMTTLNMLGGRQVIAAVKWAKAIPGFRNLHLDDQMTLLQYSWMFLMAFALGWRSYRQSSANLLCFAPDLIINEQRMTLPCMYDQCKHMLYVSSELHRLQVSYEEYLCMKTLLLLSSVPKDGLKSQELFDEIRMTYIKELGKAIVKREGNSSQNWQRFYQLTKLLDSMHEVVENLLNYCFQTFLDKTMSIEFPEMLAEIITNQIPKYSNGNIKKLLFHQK

Consider `O=C(O)CC[N+](=O)[O-]`, for which the Potency entry in [1], in test [2], in test [3], in [4], in [16] and in [17] was “inactive” throughout. For the same compound, the outcome in [5], in test [6], in test [7], in [8], in test [9] and in [10] was inactive. For the same compound, the outcome in test [11], in [12], in test [13], in test [14] and in test [15] was inactive.

For the compound `S=C1NCCN1`, the Potency entry in [1] and in test [2] was “inactive” throughout. For the same compound, the compound was classed as inactive in test [5], in test [6], in test [7], in [8], in test [9] and in [18]. For the same compound, the compound was called inactive in [10], in test [11], in test [13], in [14] and in [15].

Consider `CCCCCc1cc(O)cc(O)c1`, for which the Potency result in [19] and in test [1] was “inactive” in each case. Also, the Potency is 61.1 µM (active) in test [3]; 9.73 µM (active) and 7.7 µM (active) in [4]. In addition, the call in test [7], in test [8], in [18], in [10], in [11] and in test [12] was inactive. Also, the compound was called inactive in [13], in [14] and in test [15].

Take `CC(C)c1ccc(CO)cc1`: the Potency entry in [19], in [1], in [2] and in test [3] was “inactive” throughout. In addition, the result in [5], in test [7], in test [8], in test [9], in test [18] and in [10] was inactive. For the same compound, the call in [11], in test [12], in test [13], in test [14] and in test [15] was inactive.

With `CCc1cccc(CC)c1N(COC)C(=O)CCl`, the Potency entry in [19], in [1], in test [2] and in test [3] was “inactive” throughout. The outcome in test [5], in test [6], in test [7], in test [8], in [9] and in [18] was inactive. The outcome in test [10], in [11], in [12], in [13], in [14] and in [15] was inactive.

For the compound `CC(O)CCO` (stereo not given), the Potency result in [19], in test [1] and in [2] was “inactive” each time. For the same compound, the call in test [5], in test [6], in test [7], in test [8], in test [18] and in test [10] was inactive. In addition, the call in test [11], in [12], in test [13], in test [14] and in test [15] was inactive.

On to `CCCCCCCCC(=O)NCc1ccc(O)c(OC)c1`, for which the Potency entry in test [19], in [1], in [2] and in test [3] was “inactive” throughout. The call in [5], in test [7], in test [8], in test [10], in [11] and in [12] was inactive. For the same compound, the compound was called inactive in [13], in [14] and in test [15].

`CCCCC(CC)COC(=O)c1ccc(C(=O)OCC(CC)CCCC)c(C(=O)OCC(CC)CCCC)c1` (stereo not given): the Potency entry in [19], in test [1], in [2], in test [16] and in test [17] was “inactive” throughout. Further, the call in test [7], in [8], in [9], in test [18], in test [10] and in [11] was inactive. The result in [13], in test [14] and in [15] was inactive.

In the case of `Oc1c(Cl)c(Cl)c(Cl)c(Cl)c1Cl`, the Potency result in test [19], in test [1], in test [3] and in [16] was “inactive” throughout. The Potency in test [4] was 3.78 µM (active) and 1.53 µM (active). In addition, the compound was classed as inactive in test [5], in test [7], in test [8], in [9], in test [18] and in test [10]. In addition, the call in test [11], in test [12], in [13], in [14] and in [15] was inactive.

In the case of `C=CCc1ccc(OC)cc1`, the Potency result in [1], in test [2] and in test [3] was “inactive” each time. In addition, the call in test [5], in test [7], in test [8], in [9], in test [10] and in test [11] was inactive. Besides, the result in [12], in test [13], in [14] and in test [15] was inactive.

On to `CC1(C)C(C=C(Cl)Cl)C1C(=O)OC(C#N)c1cccc(Oc2ccccc2)c1` (stereo not given), for which the Potency result in test [19], in test [1], in test [2] and in test [16] was “inactive” throughout. Besides, the result in [5], in test [6], in test [7], in test [8], in test [18] and in test [10] was inactive. Besides, the compound was classed as inactive in [11], in test [12], in [13], in test [14] and in [15].

Regarding `CCCCC(CC)COC(=O)Cl` (stereo not given), the Potency result in test [19], in [1], in [2] and in test [17] was “inactive” each time. Also, the call in test [5], in [6], in test [7], in test [8], in test [9] and in test [10] was inactive. Moreover, the outcome in test [11], in test [12], in test [13], in test [14] and in test [15] was inactive.

Regarding `O=[N+]([O-])c1c(Cl)c(Cl)c(Cl)c(Cl)c1Cl`, the Potency result in [19], in [1], in [2] and in [3] was “inactive” each time. The call in test [5], in test [6], in test [7], in test [8], in test [9] and in [18] was inactive. Moreover, the compound was classed as inactive in test [10], in [11], in test [13], in test [14] and in test [15]. Also, the Potency in [17] is 30.9 µM (active).
